E coli growth-1 – reduces bacterial viability in AddAB counter-screen | E. coli V3065 growth, OD600 absorbance, 18 h | inhibition, % at 11.9 µM | hit rate 0.27% among 330,000;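 active = inhibition above the campaign's mean inhibition across all tested compounds plus 3 SD, cut at about 9.9% in these data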;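 note: uninfected addAB+ strain grown without phage in ampicillin broth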
AddAB inh – less growth of phage-infected E. coli with AddAB; E. coli expressing H. pylori AddAB, absorbance growth; inhibition, % at 11.9 µM; AID 435030; hit rate 0.29% among 330,000; in the data active = inhibition above about 12%
PfHsp90 yeast 2 – reduces growth (ATP signal) of yeast expressing P. falciparum Hsp90; S. cerevisiae expressing PfHsp90, BacTiter-Glo ATP, 48 h; yeast lacking PDR1 and PDR3 efflux regulators; inhibition, % at 9.4 µM; hit rate 0.32% among 310,000; AID 504621;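 active = every replicate shows inhibition above about 80%, whatever the replicate mean, limit read from the data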
E coli growth-2 – blocks Escherichia coli growth | OD600, 23 h; stronger effect = lower value | OD600 absorbance (concentration not given with the values) | hit rate 0.21% among 330,000 | AID 1053175;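 active = OD600 absorbance below the run mean of sample wells minus 3.6 SD, in any replicate, cut at about 0.56 in these data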
phage Ecoli inh – E. coli growth loss with phage present | growth absorbance | inhibition, % at 11.9 µM | hit rate 0.26% among 360,000 | AID 651602; in the data active = inhibition above about 11%
Tat export inh – blocks Tat-dependent protein export in E. coli. inhibition, % at 10 µM. AID 488895. E. coli MC4100 TorA-mCherry Tat export, fluorescence. hit rate 0.036% among 340,000;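 active = mean replicate inhibition at least 50% and at least half of replicates individually reaching 50%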;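 note: exported cargo escapes ClpAP degradation while cytoplasmic cargo is degraded and loses fluorescence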
AddAB conf – growth loss of T4-infected E. coli expressing H. pylori AddAB, confirmed; shares compounds with AddAB inh; E. coli V3065 expressing H. pylori AddAB, T4 phage, OD; T4 phage with gene 2 nonsense mutations; inhibition, % at 11.9 µM; hit rate 64% among 880;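 active = mean inhibition above a set limit taken from the earlier primary screen, cut at about 13% in these data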;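 note: higher means less bacterial growth since AddAB block lets phage replicate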
RecBCD counter – AddAB counter-screen: growth loss of RecBCD+ E. coli infected with mutant T4 phage | inhibition, % at 11.9 µM | hit rate 73% among 880 | shares compounds with AddAB inh | AID 488955 | E. coli V66 + mutant T4 phage, OD growth;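 active = mean inhibition above the mean of solvent-only control wells plus 3 SD, cut at about 4% in these data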;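 note: optical density read after an 18 h incubation at 37 °C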
bact viab count – counter-screen: bacterial growth inhibition | shares compounds with AddAB inh | bacterial viability, absorbance (AddAB counterscreen) | inhibition, % at 11.9 µM | hit rate 35% among 880 | AID 488956; in the data active = inhibition above about 25%
RecBCD conf – confirmation: growth loss of phage-infected RecBCD+ E. coli (RecBCD inhibitor screen); hit rate 45% among 890; shares compounds with phage Ecoli inh; AID 651982; E. coli V66 + T4 2- phage, growth OD; inhibition, % at 11.9 µM;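 active = mean inhibition over triplicates exceeding the hit threshold derived in the original primary screen, cut at about 11% in these data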
Ecoli viability – counter-screen for RecBCD inhibitors: inhibitors of bacterial viability; inhibition, % at 11.9 µM; hit rate 29% among 890; E. coli viability, absorbance (OD) growth; shares compounds with phage Ecoli inh; in the data active = inhibition above about 20%;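 note: E. coli strain V66 grown with compound alone and no phage infection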
AddAB phage OD – growth loss of phage-infected AddAB E. coli, RecBCD counter-screen; shares compounds with phage Ecoli inh; E. coli expressing H. pylori AddAB + T4 phage, OD growth; gene 2 mutant T4, recBCD-deleted host; inhibition, % at 11.9 µM; hit rate 45% among 890;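 active = mean inhibition above the solvent-only control wells' mean plus 3 SD, cut at about 22% in these data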;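 note: higher means less bacterial growth from phage killing when AddAB is blocked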
Large screens that a line does not name were inactive (follow-up assays come after a bar, where shown). Most compounds without a hit are left out; they make up all but 0.69% or so of the library.

COc1ccc(/C=N\NC(=O)c2cc(O)c(O)c(O)c2)cc1COc1ccc(C(=O)OCC(C)C)cc1	E coli growth-1 10, AddAB inh 15, phage Ecoli inh 12 (no result: E coli growth-2) | AddAB conf inactive | RecBCD counter 8.8 | bact viab count inactive | RecBCD conf inactive | Ecoli viability inactive | AddAB phage OD inactive
O=C(O)c1nnn(-c2cc(C(F)(F)F)cc(C(F)(F)F)c2)c1-c1ccccc1	AddAB inh 19 | AddAB conf inactive | RecBCD counter inactive | bact viab count inactive
COc1ccc(NC(=O)CSc2nnc(-c3ccc(F)cc3)o2)cn1	AddAB inh 21, phage Ecoli inh 24 | AddAB conf 29 | RecBCD counter 17 | bact viab count inactive | RecBCD conf 21 | Ecoli viability 21 | AddAB phage OD 39
COc1cc(Cc2cc(N)nc(N)n2)cc(OC)c1OC	E coli growth-1 101, AddAB inh 101, E coli growth-2 0.051, phage Ecoli inh 95 | AddAB conf 99 | RecBCD counter 99 | bact viab count 99 | RecBCD conf 103 | Ecoli viability 105 | AddAB phage OD 103
CC(=O)c1ccc(NC(=S)NC(NC(=O)c2ccco2)C(Cl)(Cl)Cl)cc1 (configuration not stated)	E coli growth-1 19, AddAB inh 21, phage Ecoli inh 17 (no result: PfHsp90 yeast 2) | AddAB conf 16 | RecBCD counter 15 | bact viab count inactive | RecBCD conf inactive | Ecoli viability inactive | AddAB phage OD inactive
CC=CC=CC(=O)N1CC2(CC(c3cccc(NC(=O)C(C)=CC)c3)=NO2)CC1C(N)=O (configuration not stated)	none (no result: E coli growth-1, AddAB inh, PfHsp90 yeast 2, phage Ecoli inh, Tat export inh)
O=C(O)c1cccc(NN=Cc2sc(N3CCOCC3)nc2-c2ccccc2)c1	none (no result: E coli growth-1, AddAB inh, PfHsp90 yeast 2, phage Ecoli inh, Tat export inh)
Cc1cc(/C=N/NC(=O)c2ccccc2F)c(C)n1-c1ccccc1	AddAB inh 131 (no result: E coli growth-2) | AddAB conf inactive | RecBCD counter inactive | bact viab count inactive
O=C(NC(NC(=S)Nc1ccc(Cl)cc1)C(Cl)(Cl)Cl)c1ccco1 (configuration not stated)	E coli growth-1 15, AddAB inh 18, phage Ecoli inh 20 (no result: E coli growth-2) | AddAB conf 14 | RecBCD counter 18 | bact viab count inactive | RecBCD conf inactive | Ecoli viability inactive | AddAB phage OD inactive
Cc1[nH]c(=O)[nH]c(=O)c1C=NNC(=O)CCCCCNC(=O)OC(C)(C)C	none (no result: E coli growth-1, AddAB inh, PfHsp90 yeast 2, phage Ecoli inh, Tat export inh)
Cc1ccc(N2C(=O)Cc3ccccc3C2=O)cc1	none
Cc1cccc(C(=O)NN=Cc2cc(Br)c(Br)o2)c1	none (no result: E coli growth-1, AddAB inh, PfHsp90 yeast 2, phage Ecoli inh, Tat export inh)
O=C1NC2(CCCCC2)C(=O)N1N=Cc1ccc(O)cc1O	none (no result: E coli growth-1, AddAB inh, PfHsp90 yeast 2, phage Ecoli inh, Tat export inh)
CCCCNC(=S)Nc1ccc(Cl)cc1	none
C[N+](C)(CCOc1ccccc1)Cc1ccccc1	none (no result: E coli growth-1, AddAB inh, E coli growth-2)
NC(=S)NN=Cc1coc2ccc(O)cc2c1=O	none (no result: E coli growth-1, AddAB inh, PfHsp90 yeast 2, phage Ecoli inh, Tat export inh)
O=C(Cc1cccc2ccccc12)NN=Cc1ccc(O)c([N+](=O)[O-])c1	none (no result: E coli growth-1, AddAB inh, PfHsp90 yeast 2, phage Ecoli inh, Tat export inh)
